# Measured values: PubChem BioAssay AID1347075 (National Center for Advancing Translational Sciences (NCATS), 2019)
# The whole screen tested about 400,000 compounds, of which about 5,500 (1.4%) were called active. Entries that show only a call come without a potency. Another 9% or so got no clear call; they are omitted. Calls follow the shape of the dose curve; as a rule, active = well fitted cell-killing curve with a large enough effect; inconclusive = small, poorly fitted or top-dose-only effect, or effect the other way; inactive = flat fitted curve, though single readings scatter. The sample as a whole holds a higher share of actives than the screen did.
# Test: qHTS assay for MDR1-selective chemotherapeutics: Primary screen using the parental adenocarcinoma cell KB-3-1; also: nearly all actives have a fitted effect of over 60% in size
# Settings: KB-3-1 viability, CellTiter-Glo ATP luminescence, 72 h; series mostly up to 46.1 µM
# How it was run: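 72 h, 37 °C compound treatment of KB-3-1 parental cells; CellTiter-Glo added, 10 min, luminescence read. Data corrected against DMSO-only plates and normalized before curve fitting.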
# Potency is read from the fitted curve at half-maximal effect.
row,SMILES,Potency
1,COc1cc(OC)c2c(-c3cccc(-c4cccc(N)c4)c3)cc(=O)oc2c1,4.11 µM (active)
2,Cc1sc2ncn(CC(=O)N3CCN(c4ccc(F)cc4)CC3)c(=O)c2c1S(=O)(=O)N1CCN(c2ncccn2)CC1,inactive
3,CCOc1ccc(NC(=O)c2cn(C3CCCCC3)c(=O)c3c2c2ccccc2n3C)cc1,inactive
4,C[C@H]1CN(c2ccc(Br)cc2)C(=O)[C@@H]1CC(=O)Nc1ccc(Br)cc1,inactive
5,O=C1C=C(c2cc(C(F)(F)F)cc(C(F)(F)F)c2)C[C@@H](c2ccc3c(c2)OCO3)C1,inactive
6,CC1CCCCN1Cc1c(O)ccc2c(=O)c(-c3cccc(Cl)c3)c(C(F)(F)F)oc12 (stereo unspecified),inactive
7,COc1ccc(CN2CCc3nc(Nc4ccccc4)ncc3C2)c(OC)c1OC,inactive
8,CCc1ccc(S(=O)(=O)n2ccnc2)cc1,inactive
9,CCOc1ccc(N=C2NC(=O)S/C2=C\c2ccc(O)cc2)cc1,inactive
10,CCOC(=O)C1CCCN(S(=O)(=O)c2cc(-c3cc(C)no3)ccc2OC)C1 (stereo unspecified),inactive
11,Cc1ccc(C)c(Cn2c(C)c(CNCc3ccc(F)cc3)c(C(=O)O)c2C)c1,inactive
12,O=C(Nc1nc(-c2ccc3c(c2)OCO3)cs1)c1ccncc1,2.91 µM (active)
13,CCOC(=O)c1cc2ccccc2n1CC(=O)c1ccccc1,inactive
14,CCCOC(=O)c1[nH]c2c(c1C)C(=O)CC(c1cccs1)C2 (stereo unspecified),0.651 µM (active)
15,Nc1ccc(C(=O)N2CCN(S(=O)(=O)c3ccc(Cl)cc3)CC2)cc1[N+](=O)[O-],inactive
16,COc1ccc(Cn2c(=O)oc3ccccc32)cc1,inactive
17,O=C(CCC(=O)N1CC2CCCN2c2ccccc21)NCc1ccccc1Cl (stereo unspecified),inactive
18,Cc1ccc(OCCSc2nc(-c3cccs3)nc3cc(=O)[nH]n23)cc1Cl,inactive
19,COc1ccc(CNc2nc(-c3ccc(Cl)cc3)nn2C(=O)c2ccccc2)cc1,inactive
20,COc1ccccc1/C=C/C=N/n1c(-c2ccc(Cl)cc2Cl)n[nH]c1=S,inactive
21,CCn1c(=O)c2ccccc2n(CC(=O)N2CCCc3ccccc32)c1=O,inactive
22,N#CC1=C(N)Oc2cc(O)ccc2C1C1CCCCC1 (stereo unspecified),inactive

row,SMILES,Potency
1,Cc1c(Cl)cccc1-c1ccc(CNCCCSc2nnnn2C)o1,inactive
2,O=c1cc(-c2ccccc2)[nH]c2cc(F)ccc12,1.64 µM (active)
3,Cc1cccc(NC(=O)Cn2cc(S(=O)(=O)Cc3ccccc3Cl)c3ccccc32)c1,inactive
4,COc1cccc(CNC(=O)C2CCN(S(=O)(=O)c3ccc4c(ccn4C)c3)CC2)c1,inactive
5,CCN(CC)S(=O)(=O)c1ccc(N2CCCC2)c(NC(=O)c2ccc([N+](=O)[O-])o2)c1,6.51 µM (active)
6,O=C(Nc1ccc(S(=O)(=O)N2CCc3ccccc3C2)cc1)c1ccccc1,18.4 µM (active)
7,Cc1nc2c(-c3ccccc3)c(C)nn2c(C)c1CCC(=O)NCCc1ccccc1,inactive
8,CC1CC(C)CN(c2oc(-c3ccc(OCc4ccc(Cl)cc4)cc3)nc2C#N)C1 (stereo unspecified),inactive
9,CCOC(=O)C1=C(CN2CCc3ccccc32)NC(=O)NC1c1ccc(Cl)cc1 (stereo unspecified),inactive
10,COc1ccc(-c2cc(NC(C)=O)c3ncc(-c4cc(OC)c(OC)c(OC)c4)n3c2)cn1,5.8 µM (active)
11,O=C(COC(=O)c1cnc(Cl)c(Cl)c1)NCc1ccco1,inactive
12,Cn1c(=O)c2c(nc(NCCc3ccccc3)n2Cc2ccccc2Br)n(C)c1=O,inactive
13,CC1CCCN(c2csc3ccc(F)cc3c2=O)C1 (stereo unspecified),inactive
14,Cc1ccc(C(=O)CSc2nc(-c3ccccc3)nc3c2CCCC3)c(C)c1,inactive
15,CCCC(=O)Nc1nc2ccc(NC(=O)c3c(F)c(F)c(OC)c(F)c3F)cc2s1,2.59 µM (active)
16,CC1=Nc2cc(C(=O)N3CCC(C)CC3)ccc2Sc2ccc(Cl)cc21,inactive
17,Cc1cccc2sc(N(CCCN(C)C)C(=O)CCS(=O)(=O)c3ccccc3)nc12,20.6 µM (active)
18,COc1ccccc1CNC(=O)CCn1c(=O)c2ccccc2n(CC(=O)Nc2cccc(Cl)c2)c1=O,inactive
19,Cc1cc(-c2ccc(S(=O)(=O)N3CCc4ccccc4C3)s2)on1,inactive
20,O=C(CSc1nc(-c2cccc(F)c2)[nH]c1-c1ccccc1)Nc1ccc2c(c1)OCO2,inactive
21,Cc1cccc(N(C)C(=O)c2cc3c(=O)[nH]c4ccc(C)cc4c3s2)c1,7.31 µM (active)
22,O=C(CSc1ccccc1)Nc1ccc(C(=O)Nc2cccc(O)c2)cc1,inactive

row,SMILES,Potency
1,COc1ccc2c(CC(=O)N3CCc4cc(OC)c(OC)cc4C3)coc2c1,inactive
2,COc1cc(CCC(=O)N2CCN(c3ccccc3Cl)CC2)cc(OC)c1OC,inactive
3,Cc1ccc(CNC(=O)CN2CCN(Cc3ccc(Cl)cc3)C2=O)cc1,inactive
4,CCn1c(C)c(C)c2cc(C(=O)N3CCN(c4cccc(C)c4C)CC3)ccc21,inactive
5,CCOc1ccccc1N(CC)C(=O)c1cc2ccc3cccnc3c2[nH]1,inactive
6,O=C(NCCC1CCCCN1S(=O)(=O)c1ccc(F)cc1)C(=O)NC1CC1 (stereo unspecified),inactive
7,COc1ccc(-c2nc3c(s2)CCc2onc(-c4ccc(Br)cc4)c2-3)cc1,inactive
8,N#Cc1nc(NCc2ccc(Cl)c(Cl)c2)c2ncn(CCCO)c2n1,inactive
9,CCN(CC)S(=O)(=O)c1cc(C(=O)Nc2cc(S(=O)(=O)N3CCOCC3)ccc2N2CCCC2)ccc1F,inactive
10,COc1ccc(C(C#N)=C2C=CC(=NO)c3ccccc32)cc1,0.82 µM (active)
11,N#Cc1ccc(C(=O)Nc2nc(-c3cccs3)c(C(=O)C(F)(F)F)s2)cc1,5.8 µM (active)
12,Cc1ccc(CNC(=O)CSC2=Nc3ccccc3C3=NC(C)C(=O)N23)cc1 (stereo unspecified),inactive
13,COc1cccc(-c2cc(NC(C)=O)c3ncc(-c4cccc(C(C)=O)c4)n3c2)c1,inactive
14,Cc1ccc(S(=O)(=O)c2c(Nc3cccc(Cl)c3)sc(C(=O)c3ccc4c(c3)OCO4)c2N)cc1,14.6 µM (active)
15,CN(C)c1ccc(C(CNS(=O)(=O)c2cc(F)ccc2F)N2CCOCC2)cc1 (stereo unspecified),inactive
16,CCCC(=O)Nc1cccc(NC(=S)NC(=O)C(C)Oc2ccc(Cl)cc2Cl)c1 (stereo unspecified),inactive
17,CN(c1ccccc1)S(=O)(=O)c1cccc(NC(=O)Cc2ccc(Cl)cc2)c1,23.1 µM (active)
18,CN(c1ccccc1)S(=O)(=O)c1ccc(NC(=O)COc2ccccc2)cc1,inactive
19,CC(=O)c1cccc(Nc2ccc3cc(S(=O)(=O)N4CCC(C)CC4)ccc3n2)c1,inactive
20,CCOc1ccc(OCC)c(NS(=O)(=O)c2ccc3[nH]c(=O)ccc3c2)c1,inactive
21,CCc1nc2onc(C)c2c(=O)n1CC(=O)O,inactive
22,CN(C(=N)N)c1ccc(/C=C2\C=Cc3ccccc32)cc1,inactive
